Only some compounds are listed: those with a hit (about 9.2% of all), similar ones and a draw of the others.
FLuc counter: counter-screen for miR-21 project: firefly luciferase inhibitors or activators; purified FLuc, Km substrates, luminescence inhibition; Potency, µM (top dose mostly 57.5 µM), actives largely listed as inhibitors; actives 6.9% (n = 360,000); AID 588342; also: nearly all actives have a fitted effect of over 55% in size
Target sequence (P08659 whole entry, looked up): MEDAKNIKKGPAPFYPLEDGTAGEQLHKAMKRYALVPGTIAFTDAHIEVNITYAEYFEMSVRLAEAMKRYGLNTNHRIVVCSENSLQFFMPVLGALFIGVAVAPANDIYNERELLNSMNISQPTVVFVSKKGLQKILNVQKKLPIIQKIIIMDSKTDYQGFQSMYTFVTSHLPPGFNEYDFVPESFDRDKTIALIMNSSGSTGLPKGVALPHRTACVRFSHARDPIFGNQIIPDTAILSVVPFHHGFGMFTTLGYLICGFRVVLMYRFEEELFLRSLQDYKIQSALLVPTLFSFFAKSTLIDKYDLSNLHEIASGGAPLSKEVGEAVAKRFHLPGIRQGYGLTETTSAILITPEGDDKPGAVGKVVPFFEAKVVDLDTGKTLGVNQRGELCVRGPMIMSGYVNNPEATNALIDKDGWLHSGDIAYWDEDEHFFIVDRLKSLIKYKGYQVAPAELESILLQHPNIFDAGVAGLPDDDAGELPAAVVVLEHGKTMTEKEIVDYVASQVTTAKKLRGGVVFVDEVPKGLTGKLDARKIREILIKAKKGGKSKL
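Biochemical qHTS of compounds, final roughly 60 µM downward over six points, against 10 nM purified firefly luciferase using Km concentrations of substrates (10 uM D-luciferin, 10 uM ATP) in Tris acetate pH 7.5 buffer; luminescence output.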
SMN2 splice enh: enhancers of SMN2 splice variant expression; HEK293 SMN2-luciferase splicing reporter, luminescence, 30-36 h; actives 2.8% (n = 210,000); AID 1458; Potency, µM (doses to about 46.1 µM), actives largely listed as activators; also: nearly all actives have a fitted effect of over 55% in size
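qHTS luciferase splicing reporter: luminescence rises when SMN2 exon 7 is included in transfected HEK293 cells. Compound exposure lasted 30-36 h at 37C, with 4.5 mM final sodium butyrate as control, followed by a ONE-Glo read.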
ELG1 repair inh: blocks ELG1-dependent DNA repair in HEK293T cells. HEK293T ELG1-luciferase reporter, luminescence, 16 h; DNA damage induced by 5-fluorouridine. actives 2.3% (n = 330,000). Potency, µM (series often up to 46.1 µM), hits mostly inhibitors; also: nearly all actives have a fitted effect of over 55% in size
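5-Fluorouridine DNA damage + compound/DMSO, 2,000 cells/well, 16 h, 37 °C/5% CO2. ONE-Glo, 30 min RT, luminescence. Readout = decrease in reporter signal.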
NPC1 promoter act: activates the NPC1 promoter | Potency, µM (doses to about 9.22 µM), hits mostly activators | Huh7 NPC1 promoter luciferase reporter, 24 h | actives 2.4% (n = 320,000); also: nearly all actives have a fitted effect of over 60% in size
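Cells: Huh7 expressing luciferase under the NPC1 promoter, 1500/well. Seeded 2 h, compound added, incubated 24 h at 37 °C. Luciferase reagent, 10 min ambient, then luminescence.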
ELG1 genotox: induces genotoxicity in HEK293T cells with luciferase-tagged ELG1; HEK293T ELG1-luciferase reporter, luminescence, 16 h; actives 1.3% (n = 330,000); Potency, µM (top dose mostly 46 µM), hits mostly activators; also: nearly all actives have a fitted effect of over 60% in size
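HEK293T cells expressing luciferase-tagged ELG1 were treated with compound or DMSO for 16 hr at 37°C. Luciferase activity was then read after 30 min with ONE-Glo at room temperature; rising signal flags genetic stress.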
Rab9 prom act: activates the Rab9 promoter; actives 2.8% (n = 320,000); Potency, µM (highest dose often 9.22 µM), actives largely listed as activators; Huh7 Rab9 promoter-luciferase reporter, luminescence, 24 h; AID 485297; also: nearly all actives have a fitted effect of over 60% in size
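Using Huh7 cells stably transfected with Rab9 promoter–luciferase, compounds were incubated 24 h at 37 °C, 5% CO2; luciferase luminescence was read 10 min after reagent addition.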
A number is an active result; i = inactive; ? = inconclusive; nt = not tested or not shown; [ ] = remark or other dose. Calls follow the shape of the dose curve; as a rule, active = well fitted curve in the direction sought with a large enough effect; inconclusive = small, poorly fitted or top-dose-only effect, or another doubt; inactive = no such curve, though single readings can be large; an effect the other way counts as inactive or inconclusive.

SMILES	FLuc counter	SMN2 splice enh	ELG1 repair inh	NPC1 promoter act	ELG1 genotox	Rab9 prom act
Cc1cccc(-n2c(SCC(=O)c3c(N)n(C4CC4)c(=O)[nH]c3=O)nnc2N2CCOCC2)c1	i	nt	i	i	i	i
CCc1ccc(NC(=O)Cn2nnc(C(=O)Nc3cc(C)ccc3OC)c2N)cc1	i	nt	nt	nt	nt	nt
COc1ccc(Nc2nc(C)c(-c3ccccc3)s2)cc1	7.6µM	?	?	?	?	4µM
COc1ccc2oc(=O)c(-c3nc(-c4ccc(C)c(C)c4)cs3)cc2c1	i	nt	nt	nt	nt	nt
O=C(NCCSCc1ccco1)c1ccc(=O)[nH]c1	i	nt	i	i	i	i
Cc1ccc(-c2[nH]ncc2C(=O)c2cccc(F)c2)c(O)c1	i	nt	?	i	i	i[1.84 µM]
CN(Cc1cc(Cl)cc(Cl)c1O)Cc1c(O)ccc2ccccc12	nt	i[9.22 µM]	nt	nt	nt	nt
O=S(=O)(O)c1cc(O)c2c(O)c(N=Nc3cccc4ccccc34)c(S(=O)(=O)O)cc2c1	nt	i[9.22 µM]	nt	nt	nt	nt
Cc1ccc(N=CNc2ccc(C)cc2C)c(C)c1	15µM	nt	i	i	i	i
CC(C)(C)C(=O)NCC12C=CC(O1)C1C(=O)N(c3ccccc3)C(=O)C12 (stereo not given)	i	i	i	i	i	i
Nn1nnc2ccccc21	i	i	i	i	i	i
CCOC(=O)c1cccc(Nc2nc(-c3cccnc3)nc3ccccc23)c1	i	i	9.2µM	i	i	i
CCc1nc2ccc(Cc3ccc4nc(CC)[nH]c4c3)cc2[nH]1	12µM	nt	i	i	i	i
CN(Cc1ccccc1)C1=CC(=[N+]2CCCC2)CC(C)(C)C1	i	nt	0.26µM	i	i	i
Cc1c(Cl)cccc1NC(=O)C1CCN(c2ncnc3c2nc2n3CCCCC2)CC1	i	nt	nt	nt	nt	nt
O=C1c2ccccc2C(=O)N1CCCc1cn(C[C@H]2CC[C@H](Cn3cc(CCCN4C(=O)c5ccccc5C4=O)nn3)O2)nn1	nt	nt	8.2µM	nt	i	nt
Cc1nn2cc(-c3ccc(Cl)cc3)nc2s1	1.2µM	3.5µM	?	0.32µM	0.52µM	0.32µM
O=C(Cc1cccs1)Nc1ccc(-c2nc3ccccc3[nH]2)cc1	1.5µM	18µM	?	1.8µM	?	1.6µM
c1csc(C(c2nnnn2C2CCCC2)N2CCCC3(CCCCC3)C2)c1 (stereo not given)	i	i	i	i	i	i
O=C(c1cc(-c2ccccn2)nc2ccc(Br)cc12)N1CCN(S(=O)(=O)c2ccccc2)CC1	i	i	?	i	i	i
CC(C)c1ccc(-n2c(-c3ccccc3)c[n+]3c2CCc2ccccc2-3)cc1	i	i	2.31µM	i	i	i
CCOc1ccc(NC(C(=O)Nc2cccc(C(C)=O)c2)c2ccccc2)cc1 (stereo not given)	i	i	i	i	i	i
Cc1cccc(C(=O)NC(=S)Nc2ccc(Cc3ccncc3)cc2)c1	?	i	i	i	i	i
Cc1cc2n(n1)C(c1ccc(N(C)C)cc1)Nc1ccccc1-2 (stereo not given)	30.1µM	i	?	i	i	i
NS(=O)(=O)c1ccc(CCNC(=O)COC(=O)CC(c2ccccc2)c2ccccc2)cc1	i	i	20.6µM	i	i	i
SMILES	FLuc counter	SMN2 splice enh	ELG1 repair inh	NPC1 promoter act	ELG1 genotox	Rab9 prom act
O=C(O)c1ccc(NC(=O)c2ccc(COc3ccccc3)o2)cc1	19µM	nt	i	i	i	i
CC[C@]12c3[nH]c4cc(-c5ccco5)ccc4c3CCN1C(=O)[C@@H](CC(=O)NCCCOC)C[C@@H]2C(=O)N1CCN(C(=O)c2ccco2)CC1	nt	nt	i	nt	i	nt
Cc1ccc(Cn2nnc3c(=O)[nH]c(C4CCN(S(=O)(=O)c5ccc(S(=O)(=O)NC6CC6)cc5)CC4)nc32)cc1	i	nt	?	i	i	i
Cc1ccc(NC(=O)Cc2c[nH]c3ccccc23)cc1S(=O)(=O)N1CCCCCC1	i	i[1.84 µM]	21µM	i	i	i
COc1ccc(-c2cc(C(F)F)n3ncc(C(=O)NCCCN4CCCC4=O)c3n2)cc1	i	i	6.51µM	i	i	i
C=CCn1c(N)c(C(=O)Nc2cccc(C)c2)c2nc3ccccc3nc21	i	i	i	i	i	i
O=C(COc1ccc(Cl)cc1Cl)NNC(=S)NCc1ccco1	?	nt	i	i	i	i
O=C(Nc1ccc(Cl)cc1)c1nc[nH]c1C(=O)NCCCNC(=O)c1[nH]cnc1C(=O)Nc1ccc(Cl)cc1	nt	nt	2.6µM	nt	i	nt
O=C(COc1ccc2ccccc2c1Br)NC(=S)Nc1cccc(CO)c1	8.5µM	?	?	?	21µM	?
Cc1ccc(-n2nnc(-c3cnc4ccccc4c3)n2)cc1	0.43µM	nt	?	0.89µM	1.6µM	0.32µM
Cc1ccc(C(=O)Nc2ccc3c(c2)OCCO3)c(Cl)c1	0.43µM	nt	?	0.089µM	?	0.089µM
Oc1ccc(Cl)cc1C=Nc1ccccc1Br	i	i	i	i	i	i
COCc1ccccc1C1=CC(=O)C[C@H](c2ccc(F)cc2)C1	i	nt	i	i	i	i
COCCNC(=O)C1CCN(C(=O)c2cc3sccc3n2Cc2ccc(Cl)cc2)CC1	i	i	nt	nt	nt	nt
c1cncc(CSc2ccc(-c3cccnc3)nn2)c1	i	i	?	i	i	i
COc1ccccc1NC(=O)CSc1nnnn1-c1ccccc1F	i	nt	i	i	i	i
Cc1ccc(/C(N)=N/OC(=O)CCC2CCCC2)cc1	15µM	i	?	i	i	i
O=C(Cc1ccccc1)Nc1ncnc2c1C(c1ccccc1)c1c(ccc3ccccc13)O2 (stereo not given)	nt	nt	?	nt	i	nt
CC(C)C[C@@H](COc1ccccc1)N1CCN(C)CCC1=O	i	nt	i	i	i	i
O=C(CSc1cccs1)Nc1cccc2ccccc12	13.5µM	12.6µM	?	?	?	?
CCc1ccc2oc(C(=O)NCc3ccc(S(N)(=O)=O)cc3)c(C)c2c1	i	i	i	i	?	i
COc1cc(C=O)ccc1OCCCOc1ccccc1[N+](=O)[O-]	?	?	?	i	?	i
COc1nn(-c2ccccc2)c(=O)c(Cl)c1Cl	i	nt	?	i	i	i
O=C1N[C@H](Cc2ccccc2)COC(=O)[C@@H](Cc2ccc(F)cc2)CC/C=C/C[C@H]1CC(=O)N(CCO)Cc1ccccc1	nt	nt	21µM	nt	i	nt
Cc1nc(-c2ccc(Cl)cc2)sc1CCNC(=O)C(=O)Nc1ccccc1C#N	i	nt	nt	nt	nt	nt
O=C(Nc1nnc(-c2ccccc2)s1)c1ccc(F)cc1	i	?	?	?	?	1.4µM
O=C(NCCc1ccccc1)c1cc(-c2ccco2)on1	6µM	10µM	?	2.5µM	?	2.8µM
O=C(c1ccccc1)c1ccc(COC(=O)c2cnccn2)cc1	23.9µM	i	i	i	i	i
Cc1cccc(NC(=O)c2cc(-c3cc(C)cc(C)c3O)n[nH]2)c1	?	nt	i	i	i	i
CCCCc1c(C)nc2c(OC)cccc2c1SCC(=O)O	i	nt	?	i	i	i

Screens deposited in PubChem BioAssay by National Center for Advancing Translational Sciences (NCATS).
